40 molecules from PubChem BioAssay (Tox21) can be followed below.

Results filed as inconclusive are left out. Activity calls are given as the source filed them. Calls come from the whole dose curve; as a rule, active = well fitted activation curve with a large enough effect in the repeat runs; inconclusive = weak or mixed curves, or effect the other way; inactive = no such curve, though single readings can be large or run the other way.
% is set by controls: 0 for no effect and ±100 for the full control effect.

This assay can be described thus: qHTS assay to identify small molecule agonists of the estrogen related receptor signaling pathway with the pleiotropic PPARgamma coactivator (PGC) from Tox21 10K library (AID 1224842). Note: nearly all actives have a fitted effect of over 15% in size. To be noted: PGC/ERR reporter cell line, luciferase ONE-Glo, 18 h; series mostly up to 92.4 µM; activation: at the top concentration. An excerpt:
National Center for Advancing Translational Sciences [NCATS] NIH Chemical Genomics Center [NCGC] U.S. Environmental Protection Agency [EPA] National Institutes of Environmental Health Sciences [NIEHS] National Toxicology Program [NTP] Assay overview: Estrogen related receptors (ERRs), the first orphan nuclear receptors discovered, play an important role in the control of cellular energy metabolism. ERRs are required for high-energy production in response to the environmental challenges. The pleiotropic PPARgamma coactivator (PGC) is a major partner of ERR and a key regulator in energy homeostasis. Together they have been implicated in the etiology of metabolic disorders such as Type 2 diabetes and metabolic syndrome. ERR-alpha was also identified as an adverse marker for breast cancer progression; ERR-alpha-positive tumors have a poor prognosis. To screen and to identify environmental compounds that perturb the PGC/ERR signaling pathways could provide valuable information for potential therapeutic or preventive measures in the treatment of metabolic disease. For identifying PGC/ERR agonists, PGC/ERR cell line (provided by NTP) has been used to screen Tox21 10K library.
Assay Protocol Summary: The PGC/ERR cells were dispensed at 2,000 cells/5 ul/well in 1536-well white plates using a Multidrop dispenser. After the assay plates were incubated at a 37 C/5% CO2 incubator for 6 hours, 23 nL of compounds dissolved in DMSO, positive and negative controls or DMSO only was transferred to the assay plate by a pin tool. The plates were incubated at 37 C for 18 hours. 4 ul/well of One-Glo reagent was added into the assay plates using a Flying Reagent Dispenser. After 30-minute incubation at room temperature, the luminescence intensity in the plates was measured using a ViewLux plate reader.
Background: qHTS replaces the single test concentration by a dilution series.
Take `CN(C)CCCSc1ccccc1NC(=O)/C=C/c1ccccc1`: the “activation” value was -0.342% [at 42.5 µM] (inactive). Then `CC1=CC(C)C(C=O)CC1` (stereo not given), with 2.79% (inactive). Then `Cn1c(N)c(N=O)c(=O)n(C)c1=O`, with -7.4% (inactive); and `COC(=O)c1c(Cl)c(Cl)c(C(=O)OC)c(Cl)c1Cl`, with 0.66% (inactive); and `CC(C)CCCC(C)N` (stereo not given), with 7.04% [at 42.5 µM] (inactive). Then `Cc1cc(O)cc2c1O[C@](C)(CCC[C@H](C)CCC[C@H](C)CCCC(C)C)CC2`, with 13.8% [at 42.5 µM] (inactive); and `COCCCOCCCOC`, with 2.89% (inactive).

As for `C=CCOCC(CC)(CO)COCC=C`, the “activation” value is -0.326% (inactive). `C=C[Si](OC(=C)C)(OC(=C)C)OC(=C)C`: the “activation” value was 1.49% (inactive). On to `CN1CCCC1`, for which the “activation” value is 0.322% (inactive). For the molecule `CCS(=O)(=O)c1ccc(OC)c(C(=O)OC)c1`, the “activation” value was -0.225% [at 42.5 µM] (inactive). Turning to `CCn1ccnc1CC1COc2ccccc2O1` (stereo not given), the “activation” value is 3.3% [at 42.5 µM] (inactive). To `CCC(C)C1CCCCC1=O` (stereo not given) belongs -0.143% (inactive); to `C=CCCCCCCCCC=O`, -0.0266% (inactive). To `N=C(N)c1ccc2cc(OC(=O)c3ccc(N=C(N)N)cc3)ccc2c1` belongs -0.136% [at 42.5 µM] (inactive); to `CCCCOCCOCCOCCCC`, 0.747% (inactive); to `CCCCNC(=O)NCCCC`, -0.38% (inactive).

In the case of `CC(=O)Nc1c(I)cc(I)c(C(=O)O)c1I`, the “activation” value was 1.11% [at 42.5 µM] (inactive). Then `COC(=O)[C@@H](N)Cc1ccc(O)c(O)c1`, with -0.107% [at 42.5 µM] (inactive). For the molecule `Brc1c(NC2=NCCN2)ccc2nccnc12`, the “activation” value was -0.199% [at 42.5 µM] (inactive).

Consider `O=c1cc(CO)occ1O`, for which the “activation” value is 1.31% [at 42.5 µM] (inactive). Regarding `CC(C)c1cc2c(cc1S(=O)(=O)O)[C@@]1(C)CCC[C@@](C)(C(=O)O)[C@@H]1CC2`, the “activation” value is -0.172% [at 42.5 µM] (inactive). With `COC(=O)CC(C)=O`, the “activation” value was 0.0623% (inactive). Then `CCOc1ccc(C(=O)OCCN(CC)CC)cc1`, with 0.403% [at 42.5 µM] (inactive). Then `CCOC(=O)c1cccc(N)c1`, with 0.224% [at 42.5 µM] (inactive); and `C/C=C(\C)C#N`, with 2.36% (inactive); and `CC(=O)CC(C)C`, with 2.63% (inactive). Then `COc1ccc2c(c1)CCCC2=O`, with -2.64% [at 42.5 µM] (inactive). For the molecule `CCCCCCCCS(=O)(=O)Cl`, the “activation” value is -1.24% (inactive). On to `COc1cc(C(=O)N2CCCCCCC2)cc(OC)c1OC`, for which the “activation” value was 0.267% [at 42.5 µM] (inactive). Then `CCCc1cc(C(N)=S)ccn1`, with -4.51% [at 42.5 µM] (inactive).

For `Nc1c[n+](N2CCOCC2)no1`, the “activation” value was -0.352% [at 42.5 µM] (inactive). On to `CO/N=C(/C(=O)N[C@@H]1C(=O)N2C(C(=O)OCOC(=O)C(C)(C)C)=C(C)CS[C@H]12)c1csc(N)n1`, for which the “activation” value was 0.703% [at 42.5 µM] (inactive). To `COC(C)(C)CCCC(C)CC=O` (stereo not given) belongs 3.24% (inactive); to `CCOC(=O)CCC(C)=O`, 3.31% (inactive); to `CCc1cccc2c(CCO)c[nH]c12`, 4.01% [at 42.5 µM] (inactive). As to `O=Cc1cccc([N+](=O)[O-])c1`, the “activation” value was -11% (inactive).

With `CCCCCOC(=O)CCCCC`, the “activation” value was -5.38% (inactive). In the case of `Cc1ccc(Cl)cc1Cl`, the “activation” value was 0.713% (inactive).

Regarding `COc1c(N2C[C@@H]3CCCN[C@@H]3C2)c(F)cc2c(=O)c(C(=O)O)cn(C3CC3)c12`, the “activation” value was 6.65% [at 42.5 µM] (inactive).
